# Records with an inconclusive call do not appear. Active and inactive are the calls of the source. Calls come from the whole dose curve; as a rule, active = well fitted cell-killing curve with a large enough effect; inconclusive = small, poorly fitted or top-dose-only effect, or effect the other way; inactive = no such curve, though single readings can be large or run the other way.
# Assay: Cell Viability - LYMP2-004 (AID 966); note: nearly all actives have a fitted effect of over 65% in size
# Conditions: LYMP2-004 lymphoblastoid cell viability, qHTS; series mostly up to 92.2 µM
# Source text: NIH Chemical Genomics Center [NCGC]
# NIH Molecular Libraries Screening Centers Network [MLSCN]
# National Institutes of Environmental Health Sciences [NIEHS]
# National Toxicology Program [NTP]
# We have developed a 1536-well cell-based assay for quantitative high throughput screening (qHTS) against a number of cell lines to determine in vitro cytotoxicity of small molecules. This particular assay uses a human lymphoblastoid cell line (LYMP2-004) purchased from Coriell Institute for Medical Research.
# NCGC Assay Protocol Summary:
# The CellTiter-Glo luminescent cell viability assay (Promega) is a homogeneous method to measure the number of viable cells in culture. The end point readout of this assay is based on quantitation of intracellular ATP, an indicator of metabolic activity, using the luciferase reaction. Luciferase catalyzes the oxidation of beetle Luciferin to oxyluciferin and light in the presence of ATP. The luminescent signal is proportional to amount of ATP present.
# Using the CellTiter-Glo luminescent cell viability assay, the amount of cellular ATP was measured in the lymphoblastoid cell line with complete culture medium following compound treatment for 24 hours. The assay was performed in opaque white Kalypsys 1536-well plates. In the screen, tetraoctylammonium bromide was used as positive control. Library compounds were measured for their ability to cause acute toxicity in the cell line, as reflected by a decrease in intracellular ATP levels, in a concentration-dependent manner. […] AC50 values were determined from concentration-response data modeled with the standard Hill equation.
# qHTS protocol for CellTiter Glo lymphoblastoid cellular assay
# [Step] [Parameter] [Value] [Description]
# 1. Reagent; 5 uL; 2500 lymphoblastoid cells/well
# 2. Time; 5 hr; 37 C incubation
# 4. Controls; 23 nL; Tetraoctylammonium bromide 6.4pM to 92 uM
# 5. Time; 24 hr; 37 C incubation
# 6. Reagent; 5 uL; CellTiter Glo reagent
# 7. Time; 30 min; Room Temperature
# 8. Detection; Luminescence; Viewlux plate reader
# Keywords: cell viability, cytotoxicity, lymphoblastoid cell line, luminescence, NTPHTS, NTPHTS_NCGC, NIEHS, DSSTox, MLSMR, MLSCN, NIH Roadmap, qHTS, NCGC
row,Structure (SMILES),outcome
1,CCOc1ccc(NC(C)=O)cc1,inactive
2,OC[C@H]1O[C@@H]2O[C@H]3[C@H](O)[C@@H](O)[C@@H](O[C@H]4[C@H](O)[C@@H](O)[C@@H](O[C@H]5[C@H](O)[C@@H](O)[C@@H](O[C@H]6[C@H](O)[C@@H](O)[C@@H](O[C@H]7[C@H](O)[C@@H](O)[C@@H](O[C@H]8[C@H](O)[C@@H](O)[C@@H](O[C@H]1[C@H](O)[C@H]2O)O[C@@H]8CO)O[C@@H]7CO)O[C@@H]6CO)O[C@@H]5CO)O[C@@H]4CO)O[C@@H]3CO,inactive
3,COc1ccc(C(=O)c2ccccc2)c(O)c1,inactive
4,COc1cc([C@H]2Oc3cc([C@H]4Oc5cc(O)cc(O)c5C(=O)[C@@H]4O)ccc3O[C@@H]2CO)ccc1O,inactive
5,CCCCC(CC)COC(=O)c1ccc(N(C)C)cc1 (stereo not drawn),inactive
6,C=C[C@H]1CN2CC[C@H]1C[C@@H]2[C@@H](O)c1ccnc2ccc(OC)cc12,inactive
7,C/C=C/c1ccc(O)c(OC)c1,inactive
8,CCOc1ccccc1C(N)=O,inactive
9,NC(=O)c1ccccc1O,inactive
10,O=C(O)c1ccc(S(=O)(=O)N(Cl)Cl)cc1,inactive
11,COc1ccc(C(Cl)=C(c2ccc(OC)cc2)c2ccc(OC)cc2)cc1,inactive
12,CCCN(CCC)S(=O)(=O)c1ccc(C(=O)O)cc1,inactive
13,NCCNc1cccc2ccccc12,inactive

# Source: PubChem BioAssay (NCATS)
